# Test results taken from the supplement of paper PMC10849652.
# Of roughly 8,800 targets only a part is listed; those with a hit were picked by preference. About 0.5% of all pairs of compound and target were hits. A number with no mark means an inactive call.
# Columns and labels:
# Assay in all cases: log2 fold change, soluble protein after heating vs DMSO (PISA); higher = thermal stabilisation; K562 lysate, 10 uM; active = over 0.2 and 3.5 SD of the protein, either way, in both replicates (recomputed)
# vemurafenib = compound: CCCS(=O)(=O)Nc1ccc(F)c(C(=O)c2c[nH]c3ncc(-c4ccc(Cl)cc4)cc23)c1F [vemurafenib]
# Procedure, shortened: (§1)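 Log-two fold change in thermal stability relative to solvent controls is reported from duplicates. For each sample, crude K562 extract from dounce-homogenised pellets in PBS pH 7.4 with 1 mM MgCl2, at 1 mg/mL protein, was treated with 10 μM compound for 30 min. Aliquots heated for 3 min across 48°C-58°C were pooled, brought to 0.5% NP-40 at 4°C and cleared at 21,000xg for 90 min. The supernatant was quantified by TMTpro 16plex LC-MS/MS with channel sums equalised.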
# [1] = compound: CCCS(=O)(=O)Nc1ccc(F)c(C(=O)c2c[nH]c3ncc(Cl)cc23)c1F
# Procedure, shortened: as §1
# barasertib = compound: CCN(CCCOc1ccc2c(Nc3cc(CC(=O)Nc4cccc(F)c4)[nH]n3)ncnc2c1)CCOP(=O)(O)O [barasertib]
# Procedure, shortened: as §1
# [2] = compound: CC[C@@H]1C(=O)N(C)c2cnc(Nc3ccc(C(=O)NC4CCN(C)CC4)cc3OC)nc2N1C1CCCC1
# Procedure, shortened: as §1
# volasertib = compound: CC[C@@H]1C(=O)N(C)c2cnc(Nc3ccc(C(=O)N[C@H]4CC[C@H](N5CCN(CC6CC6)CC5)CC4)cc3OC)nc2N1C(C)C [volasertib]
# Procedure, shortened: as §1
# [3] = compound: CCn1c(C(=O)N(C2CC2)C2CC2)cc2c3c(ncn3C)c(Nc3cc(C)n(C)n3)nc21
# Procedure, shortened: as §1
# [4] = compound: CCn1cc(-c2ccnc3[nH]c(-c4cccc(CN(C)C)c4)cc23)c(-c2ccc(NC(=O)N(C)C)cc2)n1
# Procedure, shortened: as §1
# [5] = compound: CN1CCC(CNc2ccc3ncc(-c4cccc(OC(F)(F)F)c4)n3n2)CC1
# Procedure, shortened: as §1
# saracatinib = compound: CN1CCN(CCOc2cc(OC3CCOCC3)c3c(Nc4c(Cl)ccc5c4OCO5)ncnc3c2)CC1 [saracatinib]
# Procedure, shortened: as §1
# sotrastaurin = compound: CN1CCN(c2nc(C3=C(c4c[nH]c5ccccc45)C(=O)NC3=O)c3ccccc3n2)CC1 [sotrastaurin]
# Procedure, shortened: as §1
# alvocidib = compound: CN1CC[C@H](c2c(O)cc(O)c3c(=O)cc(-c4ccccc4Cl)oc23)[C@H](O)C1 [alvocidib]
# Procedure, shortened: as §1
# Tubastatin A = compound: CN1CCc2c(c3ccccc3n2Cc2ccc(C(=O)NO)cc2)C1 [Tubastatin A]
# Procedure, shortened: as §1
# [6] = compound: CNC(=O)C1=CC=CC=C1NC2=NC(=NC=C2Cl)NC3=C(C=C(C=C3)N4CCOCC4)OC
# Procedure, shortened: as §1
# defactinib = compound: CNC(=O)c1ccc(Nc2ncc(C(F)(F)F)c(NCc3nccnc3N(C)S(C)(=O)=O)n2)cc1 [defactinib]
# Procedure, shortened: as §1
# [7] = compound: CNc1nc(-c2ccc3c(N)n[nH]c3c2)cc(N2C[C@@H](C(=O)NC3CCCCC3)CC[C@H]2C)n1
# Procedure, shortened: as §1
# encorafenib = compound: COC(=O)N[C@@H](C)CNc1nccc(-c2cn(C(C)C)nc2-c2cc(Cl)cc(NS(C)(=O)=O)c2F)n1 [encorafenib]
# Procedure, shortened: as §1
# [8] = compound: COC(=O)[C@H](CCSC)NC(=O)C1=C(C=C(C=C1)NC[C@H](CS)N)C2=CC=CC=C2
# Procedure, shortened: as §1
# alisertib = compound: COc1cc(Nc2ncc3c(n2)-c2ccc(Cl)cc2C(c2c(F)cccc2OC)=NC3)ccc1C(=O)O [alisertib]
# Procedure, shortened: as §1
# [9] = compound: COc1cc2nc(-c3cc(F)ccc3O)nc(N[C@@H]3CNC[C@H]3C(C)(C)O)c2cc1OC
# Procedure, shortened: as §1
# gefitinib = compound: COc1cc2ncnc(Nc3ccc(F)c(Cl)c3)c2cc1OCCCN1CCOCC1 [gefitinib]
# Procedure, shortened: as §1
# Chain of UniProt Q9UBB9 (Q9UBB9 whole entry, looked up): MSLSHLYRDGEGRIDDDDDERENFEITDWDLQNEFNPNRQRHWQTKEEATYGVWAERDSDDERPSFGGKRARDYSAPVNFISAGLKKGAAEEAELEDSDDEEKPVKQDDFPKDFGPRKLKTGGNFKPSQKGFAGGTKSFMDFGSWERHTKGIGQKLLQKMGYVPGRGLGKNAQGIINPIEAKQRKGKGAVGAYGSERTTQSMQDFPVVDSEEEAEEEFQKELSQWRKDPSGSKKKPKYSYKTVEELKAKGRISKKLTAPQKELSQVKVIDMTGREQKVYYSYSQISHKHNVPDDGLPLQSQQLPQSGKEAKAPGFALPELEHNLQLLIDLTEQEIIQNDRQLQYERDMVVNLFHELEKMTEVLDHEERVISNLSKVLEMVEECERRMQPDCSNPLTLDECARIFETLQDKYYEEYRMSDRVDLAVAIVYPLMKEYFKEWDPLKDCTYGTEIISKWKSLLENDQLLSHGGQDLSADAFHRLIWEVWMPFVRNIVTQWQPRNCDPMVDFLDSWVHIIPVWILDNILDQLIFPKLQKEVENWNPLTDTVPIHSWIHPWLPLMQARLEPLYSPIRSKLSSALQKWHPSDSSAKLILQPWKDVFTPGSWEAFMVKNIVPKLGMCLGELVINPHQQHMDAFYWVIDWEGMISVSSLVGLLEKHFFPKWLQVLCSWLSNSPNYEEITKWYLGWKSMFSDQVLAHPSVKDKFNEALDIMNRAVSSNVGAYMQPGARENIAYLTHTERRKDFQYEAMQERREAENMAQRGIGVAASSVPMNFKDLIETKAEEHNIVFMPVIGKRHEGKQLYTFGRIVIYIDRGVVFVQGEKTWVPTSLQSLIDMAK
# Chain of UniProt Q8IWV7 (Q8IWV7 whole entry, looked up): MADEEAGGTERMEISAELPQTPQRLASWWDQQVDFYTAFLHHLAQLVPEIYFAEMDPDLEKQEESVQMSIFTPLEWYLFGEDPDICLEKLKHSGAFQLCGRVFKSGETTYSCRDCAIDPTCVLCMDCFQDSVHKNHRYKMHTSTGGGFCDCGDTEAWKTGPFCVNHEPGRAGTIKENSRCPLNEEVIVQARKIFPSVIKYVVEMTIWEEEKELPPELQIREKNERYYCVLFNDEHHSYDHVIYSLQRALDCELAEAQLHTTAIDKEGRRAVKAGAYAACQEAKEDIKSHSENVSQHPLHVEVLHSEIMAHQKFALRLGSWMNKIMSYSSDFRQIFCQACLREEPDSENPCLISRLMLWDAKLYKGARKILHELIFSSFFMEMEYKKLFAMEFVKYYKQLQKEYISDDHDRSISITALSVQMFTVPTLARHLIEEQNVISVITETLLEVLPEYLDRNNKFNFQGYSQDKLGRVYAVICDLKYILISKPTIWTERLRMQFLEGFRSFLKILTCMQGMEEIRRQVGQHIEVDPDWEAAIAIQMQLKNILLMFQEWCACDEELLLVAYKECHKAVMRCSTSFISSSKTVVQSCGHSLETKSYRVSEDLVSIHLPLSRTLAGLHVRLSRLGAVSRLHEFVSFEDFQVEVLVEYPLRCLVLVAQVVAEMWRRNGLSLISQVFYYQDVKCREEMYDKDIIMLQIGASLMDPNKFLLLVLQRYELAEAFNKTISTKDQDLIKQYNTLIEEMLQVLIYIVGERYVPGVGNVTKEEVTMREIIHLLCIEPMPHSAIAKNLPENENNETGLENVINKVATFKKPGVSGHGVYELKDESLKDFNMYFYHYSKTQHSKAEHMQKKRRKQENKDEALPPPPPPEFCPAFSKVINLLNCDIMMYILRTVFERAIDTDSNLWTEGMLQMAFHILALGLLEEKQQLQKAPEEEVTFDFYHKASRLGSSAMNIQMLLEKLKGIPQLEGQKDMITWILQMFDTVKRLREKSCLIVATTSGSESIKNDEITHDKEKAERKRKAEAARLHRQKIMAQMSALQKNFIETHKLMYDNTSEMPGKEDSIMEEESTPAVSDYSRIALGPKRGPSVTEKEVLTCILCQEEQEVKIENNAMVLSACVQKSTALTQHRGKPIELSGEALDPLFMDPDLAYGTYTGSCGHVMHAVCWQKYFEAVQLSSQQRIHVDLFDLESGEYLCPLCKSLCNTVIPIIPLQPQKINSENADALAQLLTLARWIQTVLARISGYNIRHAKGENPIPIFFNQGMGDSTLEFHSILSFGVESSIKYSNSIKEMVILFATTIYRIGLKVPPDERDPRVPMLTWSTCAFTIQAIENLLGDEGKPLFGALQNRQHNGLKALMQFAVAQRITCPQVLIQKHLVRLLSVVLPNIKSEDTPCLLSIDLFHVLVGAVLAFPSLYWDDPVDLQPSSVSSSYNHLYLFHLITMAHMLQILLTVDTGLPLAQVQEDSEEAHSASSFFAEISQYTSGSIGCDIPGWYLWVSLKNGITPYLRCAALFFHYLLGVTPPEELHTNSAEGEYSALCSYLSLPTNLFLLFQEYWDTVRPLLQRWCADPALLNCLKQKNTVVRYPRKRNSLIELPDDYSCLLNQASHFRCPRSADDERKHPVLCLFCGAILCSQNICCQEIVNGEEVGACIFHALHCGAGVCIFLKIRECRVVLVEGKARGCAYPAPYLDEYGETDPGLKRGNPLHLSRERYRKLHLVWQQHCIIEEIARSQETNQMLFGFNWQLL
# Chain of UniProt Q86UE8 (Q86UE8 whole entry, looked up): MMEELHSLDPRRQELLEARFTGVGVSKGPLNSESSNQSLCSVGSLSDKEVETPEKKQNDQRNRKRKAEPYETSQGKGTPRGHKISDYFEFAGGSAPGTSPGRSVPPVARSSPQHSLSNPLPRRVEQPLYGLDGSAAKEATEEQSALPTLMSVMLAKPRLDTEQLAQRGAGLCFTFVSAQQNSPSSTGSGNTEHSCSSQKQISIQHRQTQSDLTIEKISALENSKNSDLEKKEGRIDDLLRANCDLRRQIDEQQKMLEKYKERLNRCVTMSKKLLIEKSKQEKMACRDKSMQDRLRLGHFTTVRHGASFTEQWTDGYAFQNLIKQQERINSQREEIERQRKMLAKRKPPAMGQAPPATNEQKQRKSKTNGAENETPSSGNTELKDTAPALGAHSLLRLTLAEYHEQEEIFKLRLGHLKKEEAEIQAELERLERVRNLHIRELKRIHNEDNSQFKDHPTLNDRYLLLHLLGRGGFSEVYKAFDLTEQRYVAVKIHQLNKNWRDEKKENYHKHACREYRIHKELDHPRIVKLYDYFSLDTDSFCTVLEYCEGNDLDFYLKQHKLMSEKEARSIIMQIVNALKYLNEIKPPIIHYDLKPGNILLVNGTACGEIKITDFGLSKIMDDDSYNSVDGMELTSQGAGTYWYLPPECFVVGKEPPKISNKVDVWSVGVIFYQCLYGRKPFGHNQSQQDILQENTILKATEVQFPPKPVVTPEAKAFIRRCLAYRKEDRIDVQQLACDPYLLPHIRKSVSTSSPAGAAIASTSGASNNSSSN
# Chain of UniProt Q96CW5 (Q96CW5 whole entry, looked up): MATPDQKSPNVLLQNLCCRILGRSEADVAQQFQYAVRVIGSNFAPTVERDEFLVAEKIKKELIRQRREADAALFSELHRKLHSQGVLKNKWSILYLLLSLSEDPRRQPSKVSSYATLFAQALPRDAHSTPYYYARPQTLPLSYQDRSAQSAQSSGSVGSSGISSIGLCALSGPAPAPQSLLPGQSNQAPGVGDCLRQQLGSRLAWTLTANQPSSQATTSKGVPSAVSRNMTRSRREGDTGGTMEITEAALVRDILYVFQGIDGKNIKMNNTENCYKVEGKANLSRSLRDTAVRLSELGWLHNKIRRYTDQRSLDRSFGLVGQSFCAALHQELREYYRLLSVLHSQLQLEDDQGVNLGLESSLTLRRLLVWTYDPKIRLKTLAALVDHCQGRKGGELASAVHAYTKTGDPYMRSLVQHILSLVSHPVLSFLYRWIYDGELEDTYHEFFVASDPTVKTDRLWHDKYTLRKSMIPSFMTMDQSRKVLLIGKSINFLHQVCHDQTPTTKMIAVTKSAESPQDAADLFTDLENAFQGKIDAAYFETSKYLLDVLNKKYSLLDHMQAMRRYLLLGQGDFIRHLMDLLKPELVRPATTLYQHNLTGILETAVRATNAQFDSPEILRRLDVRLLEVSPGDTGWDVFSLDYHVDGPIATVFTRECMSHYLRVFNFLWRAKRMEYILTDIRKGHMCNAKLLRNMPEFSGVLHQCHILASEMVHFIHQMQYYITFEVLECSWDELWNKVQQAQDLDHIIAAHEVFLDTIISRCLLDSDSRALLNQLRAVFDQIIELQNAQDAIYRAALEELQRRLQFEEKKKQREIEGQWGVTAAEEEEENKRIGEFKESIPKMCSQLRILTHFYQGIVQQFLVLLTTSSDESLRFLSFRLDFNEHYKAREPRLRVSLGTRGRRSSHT
# Chain of UniProt Q14258 (Q14258 whole entry, looked up): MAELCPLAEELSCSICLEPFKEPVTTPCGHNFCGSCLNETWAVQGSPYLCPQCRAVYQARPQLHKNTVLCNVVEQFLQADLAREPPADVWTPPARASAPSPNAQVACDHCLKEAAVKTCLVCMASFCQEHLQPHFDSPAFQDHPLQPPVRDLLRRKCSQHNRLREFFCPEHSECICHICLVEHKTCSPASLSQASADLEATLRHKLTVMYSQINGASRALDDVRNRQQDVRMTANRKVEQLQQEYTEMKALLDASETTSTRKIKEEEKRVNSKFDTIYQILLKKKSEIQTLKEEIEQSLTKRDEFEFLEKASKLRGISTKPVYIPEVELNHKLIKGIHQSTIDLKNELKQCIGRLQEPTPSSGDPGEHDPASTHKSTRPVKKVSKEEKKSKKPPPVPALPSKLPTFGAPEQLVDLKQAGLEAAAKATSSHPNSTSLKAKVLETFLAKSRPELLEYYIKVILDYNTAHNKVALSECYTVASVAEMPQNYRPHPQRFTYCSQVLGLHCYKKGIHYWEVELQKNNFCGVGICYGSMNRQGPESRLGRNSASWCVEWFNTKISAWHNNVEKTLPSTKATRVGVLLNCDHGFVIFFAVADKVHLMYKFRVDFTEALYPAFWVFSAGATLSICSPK
# Chain of UniProt Q5BJF2 (Q5BJF2 whole entry, looked up): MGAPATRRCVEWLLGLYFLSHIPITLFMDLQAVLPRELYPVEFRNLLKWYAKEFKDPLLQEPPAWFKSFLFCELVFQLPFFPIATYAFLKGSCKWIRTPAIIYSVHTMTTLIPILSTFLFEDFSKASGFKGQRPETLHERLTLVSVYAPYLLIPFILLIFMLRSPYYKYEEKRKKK
Target,log2 fold change (vemurafenib),log2 fold change [1],log2 fold change (barasertib),log2 fold change [2],log2 fold change (volasertib),log2 fold change [3],log2 fold change [4],log2 fold change [5],log2 fold change (saracatinib),log2 fold change (sotrastaurin),log2 fold change (alvocidib),log2 fold change (Tubastatin A),log2 fold change [6],log2 fold change (defactinib),log2 fold change [7],log2 fold change (encorafenib),log2 fold change [8],log2 fold change (alisertib),log2 fold change [9],log2 fold change (gefitinib)
TDRD3 isoform 3 (UniProt Q9H7E2),0.012,-0.01,-0.043,0.041,-0.054,0.137,0.164,-0.078,-0.094,0.014,0.043,-0.08,0.025,0.033,0.097,-0.006,-0.029,-0.084,-0.042,0.297
UCHL5 isoform 3 (UniProt Q9Y5K5),0.013,0.016,-0.001,-0.019,-0.017,0.014,0.164,-0.06,-0.012,-0.005,-0.009,-0.063,0.008,-0.024,-0.011,-0.004,0.088,-0.026,-0.012,-0.014
TRIM56 (UniProt Q9BRZ2),0.026,0.026,-0.039,0.006,-0.029,-0.04,0.227,-0.102,0.031,-0.019,-0.013,-0.13,0.067,0.008,-0.059,0.068,-0.21,0.04,0.001,-0.01
TUBGCP3 (UniProt Q96CW5),-0.013,0.026,-0.078,0.001,-0.039,0.028,-0.016,0.015,0.002,0.01,-0.003,-0.094,0.026,0.022,-0.024,0.024,0.011,0.044,-0.017,0.056
TJP1 isoform 2 (UniProt Q07157),0.023,0,-0.003,0.064,-0.01,-0.045,-0.046,0.057,0.014,0.014,-0.011,0.047,-0.02,-0.018,0.043,-0.013,0.011,-0.007,0.007,-0.017
TPM4 isoform 2 (UniProt P67936),0.031,-0.016,0.021,0.052,0.005,0.048,0.525 (active),-0.231,-0.001,-0.03,0.062,0.03,-0.027,-0.059,0.028,-0.004,-0.077,-0.098,-0.01,-0.004
TTC5 (UniProt Q8N0Z6),0.016,0.017,-0.014,-0.03,-0.014,0.018,-0.111,0.054,0.005,0.007,-0.006,-0.092,-0.017,-0.017,-0.02,-0.021,0.057,-0.036,-0.01,0.091
TRADD (UniProt Q15628),-0.611 (active),0.052,-0.002,0.07,-0.023,0.065,0.014,0.001,0.011,-0.023,-0.029,-0.066,0.021,-0.092,0.021,-0.012,-0.241,0.009,0.004,-0.03
TNPO3 (UniProt Q9Y5L0),0.024,0.003,0.019,0.009,-0.008,0.008,0.005,0.023,-0.001,-0.004,0.003,-0.04,0,-0.007,-0.007,0,-0.108,-0.001,0.023,-0.018
TCF12 isoform 3 (UniProt Q99081),0.008,-0.068,-0.037,0.034,-0.094,0.017,-0.04,0.079,0.043,-0.054,-0.045,-0.129,0.009,-0.007,-0.013,0.039,-0.043,0.004,-0.025,0.028
TLK2 isoform 2 (UniProt Q86UE8),-0.015,-0.011,0.017,-0.068,-0.03,-0.009,-0.171,0.085,0.021,0.26 (active),-0.027,-0.07,-0.03,0.117,-0.071,0.046,-0.063,-0.01,0.041,-0.004
TFIP11 (UniProt Q9UBB9),0.017,0.025,-0.09,-0.018,-0.059,0.048,-0.027,-0.037,0.018,0.027,-0.013,-0.135,0.024,0.061,-0.023,0.042,0.381 (active),0.062,0.013,-0.041
TMEM97 (UniProt Q5BJF2),0.076,-0.027,0.037,0.028,0.099,-0.048,-0.327 (active),0.173,0.002,-0.08,-0.081,0.114,-0.016,-0.021,0.091,-0.008,-0.042,-0.026,0.014,-0.017
TRIM25 (UniProt Q14258),0.017,0.012,0.001,-0.024,-0.006,-0.007,0.029,-0.035,-0.002,-0.05,0.022,-0.04,0.009,-0.009,0.042,-0.011,-0.058,-0.01,-0.002,-0.029
UBR1 (UniProt Q8IWV7),-0.018,0.025,0.054,-0.032,-0.07,0.03,-0.046,-0.038,0.019,0.004,-0.018,-0.026,0.009,0.001,-0.03,0.033,0.055,0.003,-0.007,0.016
UBE3B (UniProt Q7Z3V4),0.102,-0.052,0.175,0.016,-0.044,0.029,-0.099,-0.132,-0.069,0.055,-0.07,-0.134,0.136,0.028,0.008,0.102,-0.047,0,0.006,0.044
